# Rows were chosen to be rich in hits. Some 28% of all compounds tested hit in one or more screens of this group.
# CYP2C9 activ – human CYP2C9 activators, primary screen, biochemical, luminescence | Cytochrome P450 2C9 (Homo sapiens), P11712 | recombinant CYP2C9, luciferin-H conversion; active compounds read high; factor 1 = untreated enzyme, 0 = blocked | activation factor at 5 µM | 96,000 tested, 1.4% active | AID 1024, 2008;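 active = activation factor of 2 or more for CYP2C9 at a 5 µM dose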;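 note: 0 = sulfaphenazole-blocked wells and 1 = vehicle-only wells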
# Target sequence (P11712 whole entry, looked up): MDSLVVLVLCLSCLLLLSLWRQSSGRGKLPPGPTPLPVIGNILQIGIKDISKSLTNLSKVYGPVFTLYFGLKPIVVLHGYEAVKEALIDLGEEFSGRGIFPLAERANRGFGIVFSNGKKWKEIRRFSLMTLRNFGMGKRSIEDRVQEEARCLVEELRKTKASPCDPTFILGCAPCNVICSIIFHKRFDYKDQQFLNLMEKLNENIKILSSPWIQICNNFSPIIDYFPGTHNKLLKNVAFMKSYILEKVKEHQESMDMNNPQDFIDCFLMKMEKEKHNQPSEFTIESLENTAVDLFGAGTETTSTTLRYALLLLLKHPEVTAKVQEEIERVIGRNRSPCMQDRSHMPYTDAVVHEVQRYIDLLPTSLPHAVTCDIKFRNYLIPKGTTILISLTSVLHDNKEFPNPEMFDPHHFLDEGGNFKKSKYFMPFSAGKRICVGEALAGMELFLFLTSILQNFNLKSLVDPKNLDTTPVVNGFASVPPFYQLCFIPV
# CYP2C9 inhib – blockers of cytochrome P450 2C9 activity – biochemical, luminescence, ADME assay, primary screen; CYP2C9 Supersomes, luciferin-H conversion; inhibition, % at 5 µM; 96,000 tested, 20% active;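 active = blocking of liver enzyme CYP2C9 beyond about 50% at 5 µM, limit read from the data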
# PLK1 kinase inh – human PLK1 kinase inhibitors, primary screen, biochemical, TR-FRET; Serine/threonine-protein kinase PLK1 (Homo sapiens), P53350; recombinant PLK1 kinase, TR-FRET peptide phosphorylation; inhibition, % at 10 µM; 97,000 tested, 0.53% active;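 active = inhibition of 50% or more in the single-concentration screen; inactive = inhibition below 50%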;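 note: 0% = DMSO max control and 100% = H-89 dihydrochloride min control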
# PLK1 PBD inh – Plk1 polo box domain binding inhibitors, primary screen, biochemical, fluorescence polarization | Serine/threonine-protein kinase PLK1 (Homo sapiens), P53350 | Plk1 PBD phosphopeptide binding | inhibition, %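 (tested at about 20 µM)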 | 97,000 tested, 0.13% active | AID 693, 2007; in the data active = inhibition above about 34%, passing the limit was not always enough
# CYP2C19 activ – human CYP2C19 activators, primary screen, biochemical, luminescence; recombinant CYP2C19, luciferin-H EGE luminescence; active compounds read high; 0 = fully inhibited enzyme, 1 = untreated enzyme; activation factor at 5 µM; 96,000 tested, under 10 active;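 active = activation factor of at least 2 at 5 µM in the primary screen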;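 note: 0 = wells with 2.5 mM tranylcypromine and 1 = vehicle-only wells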
# CYP2C19 inhib – blockers of cytochrome P450 2C19 activity – biochemical, luminescence, ADME assay, primary screen. CYP2C19 Supersomes, luciferin-H EGE luminescence, 30 min. inhibition, % at 5 µM. 96,000 tested, 21% active. AID 778, 2007;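 active = CYP2C19 inhibition above a set limit at 5 µM in the primary screen, cut at about 50% in these data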;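 note: plate controls were negative control wells for no effect and 2.5 mM tranylcypromine positive control for full effect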
# PLK1 inh conf – PLK1 kinase activity inhibitors, confirmation, biochemical, TR-FRET, duplicate runs | shares compounds with PLK1 kinase inh | recombinant PLK1 kinase, TR-FRET peptide phosphorylation | inhibition, % at 10 µM | 210 tested, 20% active | AID 744, 2007;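 active = inhibition at or above 50% in each of two repeat confirmation tests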;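 note: 0% = DMSO max control and 100% = H-89 kinase-blocked min control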
# TR-FRET interf – compound interference with Plk1 assay readout, artefact control for Plk1 kinase inhibitor project, biochemical, TR-FRET, compound added post-reaction | shares compounds with PLK1 kinase inh | inhibition (interference), % at 10 µM | 210 tested, under 10 active;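 active = both duplicate runs show 50% or greater inhibition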;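 note: 0% = DMSO max control and 100% = H-89 min control inhibited reaction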
# Redox H2O2 DR – redox cycling hydrogen peroxide generation, dose response, artefact control for Plk1 PBD inhibitor project, biochemical. shares compounds with PLK1 PBD inh. redox cycling H2O2 generation, DTT, counter-screen. EC50, µM. 120 tested, under 10 active. AID 876, 2007; call rule not given here
# The depositor's hits bear a star; · = no result shown.
SMILES,CYP2C9 activ,CYP2C9 inhib,PLK1 kinase inh,PLK1 PBD inh,CYP2C19 activ,CYP2C19 inhib,Redox H2O2 DR,others
O=C(Cc1ccc(Cl)cc1)NCCN1CCCC1,1.1,-10.4,-10.8,48.1*,1,-1.9,>50,
COc1ccc(/C=C2\N=C(SC)NC2=O)cc1,0.9,14.0,-15.4,-2.9,0.9,7.3,·,
CC(=O)N1CCc2cc(Br)cc(S(=O)(=O)NCc3ccccn3)c21,1,1.7,-4.2,55.5*,0.8,15.2,>50,
COc1ccc(CCNC(=O)C2CCN(S(C)(=O)=O)CC2)cc1,0.9,8.7,6.9,-5.4,0.9,10.5,·,
c1ccc(N2CCCCC2)c(NC2=NCCC2)c1,0.8,18.0,9.2,-11.1,0.9,5.8,·,
CCC(=O)Nc1ccc(-c2nnc(SCC(=O)Nc3nccs3)n2C)cc1,0.9,14.9,19.0,47.2*,0.9,7.3,>50,
CCN1CCN(C(=O)Nc2cccc3ccccc23)CC1,1.1,-7.8,-1.9,-10.7,1,4.7,·,
CCOc1ccc(N=C(NC#N)SCC)cc1,·,·,-10.0,-10.5,·,·,·,
Cc1ccc(-c2csc(NC(=S)NC(=O)/C=C/c3ccco3)n2)cc1,0.9,7.0,-9.1,-6.5,0.8,22.2,·,
Fc1ccc(Cn2nnnc2CN2CCN(C3CCCC3)CC2)cc1,1,-0.5,-4.7,45.2*,1,4.7,>50,
C[C@H](NC(=O)OC(C)(C)C)c1nnc(SCC(=O)c2ccc(Cl)cc2)o1,0.8,21.4,-0.7,-29.1,0.8,22.1,·,
Cc1oc2c(c1C(=O)c1ccccc1)C(=O)C(=O)c1ccccc1-2,0.1,89.7*,-0.3,123.7*,0.1,91.9*,>50,
CCCC(=O)Nc1c(C)nn(C(=O)CCC)c1C,1.1,-7.0,-8.6,-0.1,1,-4.7,·,
CN(C)c1ccc(C(=O)Nc2nc3c(s2)CCCC3)cc1,0.6,35.5,-2.6,45.7*,1,4.4,>50,
COc1nc(C)nc2c1ccc1ccccc12,·,·,-14.6,-14.7,·,·,·,
Nc1ccc2c(c1)C(=O)C(=O)c1ccccc1-2,0.1,87.4*,-0.6,95.4*,0,97.5*,>50,
COc1ccc2c3c(cccc13)NN=C2C,·,·,32.9,38.0*,·,·,>50,
O=C(NC1(O)C(=O)c2ccccc2C1=O)c1ccccc1,1,4.8,5.3,81.8*,0.7,31.9,>50,
COc1ccc(S(=O)(=O)N(CC(=O)N2CCN(c3ccccc3)CC2)c2ccccc2)cc1,0.8,23.3,-10.1,2.6,0.9,11.2,·,
COc1cc(S(=O)(=O)N2CCCCCC2)ccc1-n1cnnn1,1.1,-14.9,-2.5,38.2*,0.6,44.0,>50,
Cc1ccc(C(=O)OCC(=O)Nc2ccccc2C(F)(F)F)cc1S(=O)(=O)N1CCOCC1,0.7,31.9,-2.7,-14.6,0.8,18.0,·,
Cc1ccc(C(=O)c2c[nH]c(C(=O)NCCCN3CCOCC3)c2)cc1,1,-1.2,-3.0,57.8*,0.7,26.6,>50,
CCOC(=O)c1[nH]c(C)c(C(=O)OCC(=O)N(CC)C2CCS(=O)(=O)C2)c1C (centres undefined),0.7,27.9,-6.5,-6.8,1.2,-19.9,·,
COc1ccc(CC2NCCC3(O)CCCCC23)cc1 (centres undefined),1,0.1,-15.6,39.2*,0.9,9.5,>50,
CS(=O)(=O)NCCSCc1ccco1,0.9,14.7,-1.8,4.8,0.9,5.8,·,
SMILES,CYP2C9 activ,CYP2C9 inhib,PLK1 kinase inh,PLK1 PBD inh,CYP2C19 activ,CYP2C19 inhib,Redox H2O2 DR,others
Cc1ccc2cc(C(c3nnnn3C3CCCC3)N3CCN(c4ccccc4)CC3)c(=O)[nH]c2c1 (centres undefined),0.6,39.9,-4.6,60.7*,1,3.5,>50,
O=C(CN1C(=O)c2ccccc2C1=O)N1CCN(c2nnc(-c3ccccc3)c3ccccc23)CC1,1,-4.4,-13.2,47.3*,1.1,-14.3,>50,
CSc1nnc2c3ccccc3c3ccccc3c2n1,1,0.4,-12.3,-25.8,0.7,28.5,·,
CCCCN(C(=O)c1ccc(Cl)cc1)C1CC2CCC(C1)N2C (centres undefined),1,-3.0,-13.6,-3.5,0.8,21.9,·,
COc1ccc(CCC(=O)N2CC(C)OC(C)C2)cc1 (centres undefined),0.9,9.8,-4.9,-8.5,0.7,27.8,·,
O=C(CC1C(=O)NCCN1C(=S)Nc1ccccc1)Nc1ccc2c(c1)OCCO2 (centres undefined),0.4,58.7*,-1.1,43.3*,0.9,8.8,>50,
Cn1c(-c2cc3ccc(OC(=O)C(C)(C)C)cc3oc2=O)nc2ccccc21,1.1,-7.3,-13.9,37.2*,0.8,22.1,>50,
Cc1ccc(NC(=O)c2ccc(OC(=O)c3cc4ccccc4o3)cc2)cc1,0.7,29.7,13.2,-11.0,0.9,10.5,·,
CC1(C)CC(=O)C2=C(C1)N(CC1CCCO1)C(=O)C2(NC(=O)c1cccnc1)C(F)(F)F (centres undefined),0.9,12.2,-9.2,-18.8,1,-2.7,·,
CN(C)S(=O)(=O)N(CC(=O)Nc1ccccc1)c1ccccc1,·,·,-6.5,-10.6,·,·,·,
COc1cccc(OC)c1C(=O)N1CCN(c2ccccn2)CC1,0.9,6.8,-12.4,38.3*,0.8,25.0,>50,
Cc1ccc(NC2=C/C(=N\S(=O)(=O)c3cccs3)c3ccccc3C2=O)c(C)c1,·,·,4.5,61.9*,·,·,>50,
CC1Cc2ccccc2N1C(=O)c1ccc2c(c1)nnn2C (centres undefined),1.7,-66.5,-6.5,50.3*,0.5,49.0,>50,
COc1cccc2cc(C(=O)C3=C(O)C(=O)N(CCN4CCOCC4)C3c3cccs3)oc12 (centres undefined),1.2,-22.0,-9.8,-21.9,1.1,-10.3,·,
Cc1ccccc1-n1c(SCc2c(C)noc2C)nnc1-c1cccnc1,0.6,42.3,-18.7,-0.3,0.9,11.2,·,
Cn1c(-c2ccc(Br)cc2)cnc1NCc1cccnc1,0.8,23.0,1.4,-1.4,0.6,37.1,·,
O=C(Cn1nc(Cc2cccnc2)c2ccccc2c1=O)NCc1ccc2c(c1)OCO2,0.1,88.6*,72.3*,6.3,0.4,56.5*,·,PLK1 inh conf=21.1;TR-FRET interf=-49.2
CCn1ncc(CN2CCN(C(=O)Nc3ccccc3C(=O)OC)CC2)c1C,1.1,-9.7,-7.2,39.4*,1.1,-12.1,>50,

# High-throughput results deposited in PubChem BioAssay by several laboratories.
